The full ranking holds about 68,000 sequences; the median of “fluorescence intensity (a.u.)” is about 9,100, and the highest 2% start at about 16,000. For the sample, the highest values were picked, then their nearest neighbours and some sequences at random.
These sequences were tested against OsWRKY34 (Oryza sativa, UniProt Q0JBA9 1-250) (assay: protein-binding microarray (RPBM); PBS, 2% BSA, 51.3 ng/ul salmon testes DNA, 50 uM zinc acetate, 200 nM TF, 25 C, 1 h; high values mean tight binding). Details: protein: recombinant; tags: N-terminal polyhistidine and DsRed monomer fusion (pET32a); label: CyDye5-dUTP incorporated in the synthesized complementary strand; 3' TTTTT single-stranded linker to array surface; dsDNA, one strand shown.
Chain of OsWRKY34 (Q0JBA9 entry or part of it): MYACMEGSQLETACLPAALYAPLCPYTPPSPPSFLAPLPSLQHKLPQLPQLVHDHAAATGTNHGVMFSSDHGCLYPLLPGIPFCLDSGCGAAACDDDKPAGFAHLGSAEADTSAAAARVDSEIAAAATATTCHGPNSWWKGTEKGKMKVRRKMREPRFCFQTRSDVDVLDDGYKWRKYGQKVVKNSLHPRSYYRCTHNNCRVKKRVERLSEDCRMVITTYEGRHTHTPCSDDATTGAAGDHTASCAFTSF
Procedure, shortened: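 The binding signal is fluorescence intensity per array feature (arbitrary units). Readings came from an Axon 4000B scanner after a washed, 2% BSA-blocked, double-stranded custom Agilent array had been incubated for 1 h at 25 °C with 200 nM protein and 50 µM zinc acetate. The protein was a Ni–NTA-purified transcription factor fused N-terminally to polyhistidine and DsRed, expressed in E. coli BL21-CodonPlus.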

Which binding signal does the source give for “GTGATGTTCATGCGACAATGTGTTTCTTCCTGGACATATTCGGAGTCACCTAGTGCAG” here?
The binding signal was 8050 fluorescence intensity (a.u.).

Which binding signal does the source give for “TGGGAGGAGGGAGGGAGGAGGAGGGCGGAGATAGGTGGTGCGGAGTCACCTAGTGCAG” here?
Its binding signal is 11400 fluorescence intensity (a.u.).

For “TTCACCCTCACTTTATTCATCTATAGTAGTTTCATCAGTTCGGAGTCACCTAGTGCAG”, which binding signal is on record?
The binding signal was 8060 fluorescence intensity (a.u.).

How did the binding signal turn out when “TTTTTGGGTTGGGTTGGGGACGCGCTGTTTCGACGTGGGGCGGAGTCACCTAGTGCAG” was run?
The binding signal was 19000 fluorescence intensity (a.u.).

“GCTAGCTGGATTGGTGGGTGGGCGCGTCAAGAAGGGGATGCGGAGTCACCTAGTGCAG” was tested. Which binding signal did it give?
Its binding signal is 9830 fluorescence intensity (a.u.).

With “AGGAAAACACTTAGATGGGCCGGATTACTTATCGAAATTTCGGAGTCACCTAGTGCAG” as the sequence, how does the binding signal read?
Its binding signal is 8360 fluorescence intensity (a.u.).

Which binding signal does the source give for “AGAGGAGACAGAACCCCTGACTTTATACAGTTTGCAGTTACGGAGTCACCTAGTGCAG” here?
The binding signal was 8340 fluorescence intensity (a.u.).

For “CCGTGCCCACCTGAGCTCGCTTCGCCGCCATTGGCAGCCTCGGAGTCACCTAGTGCAG”, which binding signal is on record?
The binding signal was 9100 fluorescence intensity (a.u.).

“TTTATTGTTGTTTTTGGGTTGGTTTGGTTTGATTCCGATGCGGAGTCACCTAGTGCAG” was tested. Which binding signal did it give?
Its binding signal is 9120 fluorescence intensity (a.u.).

“ATTTTCATTTGGTTGGTGTGGTTATCTCTTTTTTCATTTACGGAGTCACCTAGTGCAG” was tested. Which binding signal did it give?
The binding signal was 20700 fluorescence intensity (a.u.).

Which binding signal does the source give for “CTCTCTTTCTCTTCCATTTCTTGAAACTTGTATGGAGGTTCGGAGTCACCTAGTGCAG” here?
Its binding signal is 9410 fluorescence intensity (a.u.).

“TAGATGAAATGGGTTGGGTTGATTTGGGTTGAAATATGATCGGAGTCACCTAGTGCAG” was tested. Which binding signal did it give?
The binding signal was 21800 fluorescence intensity (a.u.).

With “CTAATGGTTCTGATCGCCGTGCCTAACCCTAGCCCCATATCGGAGTCACCTAGTGCAG” as the sequence, how does the binding signal read?
The binding signal was 8400 fluorescence intensity (a.u.).

“AGAGGTGGAAGGGGATGGGGAGAAAAAAAAGGAGAGGGGACGGAGTCACCTAGTGCAG” was tested. Which binding signal did it give?
Its binding signal is 8410 fluorescence intensity (a.u.).

With “GATTGGGTTGTTTGCGGGGCTAAGTTCCTAATTTTAATGACGGAGTCACCTAGTGCAG” as the sequence, how does the binding signal read?
The binding signal was 11500 fluorescence intensity (a.u.).

Which binding signal does the source give for “CATGTTAGATGTTTTTTTTCTTGTTACTCTTTTTTATTTTCGGAGTCACCTAGTGCAG” here?
Its binding signal is 13300 fluorescence intensity (a.u.).

For “GTGTGTTTTTCTGCCATTTTTCGCCTTAGGTCTTCGCAATCGGAGTCACCTAGTGCAG”, which binding signal is on record?
The binding signal was 12300 fluorescence intensity (a.u.).

For “TTTTGAAATCCGCGCCTACTTTTTTCTTGTCTCTTCTGTGCGGAGTCACCTAGTGCAG”, which binding signal is on record?
Its binding signal is 8400 fluorescence intensity (a.u.).

Which binding signal does the source give for “CGATGGCTGGAGGGGAGGCGGCGGCGCATCGTGGCGGGCGCGGAGTCACCTAGTGCAG” here?
Its binding signal is 8030 fluorescence intensity (a.u.).

With “TACGTTTCAGTTGTGCTTGTTCGGACCTTTCGATTTCTTTCGGAGTCACCTAGTGCAG” as the sequence, how does the binding signal read?
The binding signal was 13900 fluorescence intensity (a.u.).

With “ATCGCTGCTGTCTTCTCAAATTATAATTTACCGTTTTTAACGGAGTCACCTAGTGCAG” as the sequence, how does the binding signal read?
Its binding signal is 8090 fluorescence intensity (a.u.).

Which binding signal does the source give for “AATCGCTTTCTCTCTCTTCTTCCTTGCTCTCTCATACAACCGGAGTCACCTAGTGCAG” here?
The binding signal was 10200 fluorescence intensity (a.u.).

How did the binding signal turn out when “TCGGTTGGTTGGGAATTTCCATGACTATTTTCACCTATAACGGAGTCACCTAGTGCAG” was run?
Its binding signal is 8650 fluorescence intensity (a.u.).

With “ACACTCAAACGACACTTCACGCATCTCTCCTGAAATCTTGCGGAGTCACCTAGTGCAG” as the sequence, how does the binding signal read?
Its binding signal is 8780 fluorescence intensity (a.u.).

For “CTCGCTCACTCGGTCAGCTGCACACACACTGCACTTCGGCCGGAGTCACCTAGTGCAG”, which binding signal is on record?
Its binding signal is 9820 fluorescence intensity (a.u.).

With “CTCCGTCCCATAATATAAGGGATTTTGACTTTTTACTTGCCGGAGTCACCTAGTGCAG” as the sequence, how does the binding signal read?
The binding signal was 11200 fluorescence intensity (a.u.).

Which binding signal does the source give for “GACACATGAACTTTCAATTTTTCTATCACATCGTTCTAATCGGAGTCACCTAGTGCAG” here?
Its binding signal is 8150 fluorescence intensity (a.u.).

For “GAAGAGCCGGCTCGTTCCTCTCCTTCCCGTTCACATTTCACGGAGTCACCTAGTGCAG”, which binding signal is on record?
The binding signal was 8260 fluorescence intensity (a.u.).

With “TCTCTTTTCTTTTCTTTCTTTTTATTTTGTTGTTCCTTTACGGAGTCACCTAGTGCAG” as the sequence, how does the binding signal read?
Its binding signal is 12600 fluorescence intensity (a.u.).

“GACACACGATTTCTTAAGGCTCATACTTTATGCTTGTCTACGGAGTCACCTAGTGCAG” was tested. Which binding signal did it give?
Its binding signal is 11300 fluorescence intensity (a.u.).

“CATCTTACCTTACGTCCACCGCATCTCATCCTTTGCTGTTCGGAGTCACCTAGTGCAG” was tested. Which binding signal did it give?
The binding signal was 12200 fluorescence intensity (a.u.).

For “TTCTCTCCCTCCCGGCCGCCGCCCCGCCCCGCCCATCTTGCGGAGTCACCTAGTGCAG”, which binding signal is on record?
The binding signal was 9110 fluorescence intensity (a.u.).

How did the binding signal turn out when “CTTCCCATGGCTTTTACTCTCCACTCGAAATCTCGTAACACGGAGTCACCTAGTGCAG” was run?
The binding signal was 11100 fluorescence intensity (a.u.).

Which binding signal does the source give for “ACACTTTGACTCTTTGATTTAGTAAGCTCGAGTTTATTTTCGGAGTCACCTAGTGCAG” here?
Its binding signal is 9030 fluorescence intensity (a.u.).

“CCCGGCCGCTCTCTCCGGGTGGGGTGGTGGGTGGCAAGGGCGGAGTCACCTAGTGCAG” was tested. Which binding signal did it give?
The binding signal was 21100 fluorescence intensity (a.u.).

How did the binding signal turn out when “TGCAGATTTGGTTTTTCTTTTTTTTCGCACGTTCTCTTTCCGGAGTCACCTAGTGCAG” was run?
Its binding signal is 15700 fluorescence intensity (a.u.).

For “GTTCATCAATCTACTGTACTGGCCTCCTTCTCAGCTCTCACGGAGTCACCTAGTGCAG”, which binding signal is on record?
Its binding signal is 9300 fluorescence intensity (a.u.).

How did the binding signal turn out when “ATATACAGATTTCGATCGGCGACGTTAGTGATCAGCTGGGCGGAGTCACCTAGTGCAG” was run?
Its binding signal is 35200 fluorescence intensity (a.u.).

Which binding signal does the source give for “ATACTTCCTTTCTGTTTCCAGTGTCTCTCTTCATGCACTCCGGAGTCACCTAGTGCAG” here?
The binding signal was 10700 fluorescence intensity (a.u.).

How did the binding signal turn out when “CTCCTCCCAACTTTCCCCTTTGCTACAGTAGCTCCTTCTTCGGAGTCACCTAGTGCAG” was run?
The binding signal was 8100 fluorescence intensity (a.u.).

How did the binding signal turn out when “GCTAGACACAGGCAACCAAACACACCCTAACACTCACTGTCGGAGTCACCTAGTGCAG” was run?
Its binding signal is 9290 fluorescence intensity (a.u.).

With “CTCTCTGTGTGTGTGTTTGCTTTCTTGGGCTGTATCGACTCGGAGTCACCTAGTGCAG” as the sequence, how does the binding signal read?
Its binding signal is 11800 fluorescence intensity (a.u.).

“ATGACGCCGTTGACTTTTTGTCCAACGACCATTCATTTTACGGAGTCACCTAGTGCAG” was tested. Which binding signal did it give?
The binding signal was 31300 fluorescence intensity (a.u.).
